These results are taken from PubChem BioAssay (NCATS).

Several values for one entry are separate records, joined by “and”; a condition that tells them apart may be missing. Equal values may be shown once. Inconclusive results are not listed. Activity calls are given as the source filed them. Unless noted, calls follow the shape of the dose curve; as a rule, active = well fitted inhibition curve with a large enough effect; inconclusive = small, poorly fitted or top-dose-only effect; inactive = flat fitted curve, though single readings scatter.

Assay [1] addresses Vitamin D3 receptor (Homo sapiens) (UniProt P11473). Put plainly: qHTS assay for small molecule agonists of vitamin D receptor signaling (AID 588543; calls by dose curve;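 also: 0% = DMSO basal and 100% = reference agonist control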). The method in brief:
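Reporter cells (HEK293T, VDR-UAS-bla) were seeded in medium with 2% charcoal-stripped serum and incubated 5 h, then compounds in concentration series were added for 16 h at 37 °C. Stimulation was scaled between DMSO basal and 50 nM 1α,25-dihydroxyvitamin D3.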
In general terms: Quantitative high-throughput screening tests each substance at several concentrations.

Assay [2] in a line: qHTS assay for small molecule agonists of retinoid X receptor alpha signaling (AID 588544; calls by dose curve). To be noted: HEK293T RXRa-UAS-bla, beta-lactamase reporter, 18 h; 530 nm emission.
In assay [3] the target is Retinoic acid receptor RXR-alpha (Homo sapiens) (UniProt P19793). Described as above.
Retinoic acid receptor RXR-alpha (Homo sapiens), sequence (P19793 whole entry, looked up): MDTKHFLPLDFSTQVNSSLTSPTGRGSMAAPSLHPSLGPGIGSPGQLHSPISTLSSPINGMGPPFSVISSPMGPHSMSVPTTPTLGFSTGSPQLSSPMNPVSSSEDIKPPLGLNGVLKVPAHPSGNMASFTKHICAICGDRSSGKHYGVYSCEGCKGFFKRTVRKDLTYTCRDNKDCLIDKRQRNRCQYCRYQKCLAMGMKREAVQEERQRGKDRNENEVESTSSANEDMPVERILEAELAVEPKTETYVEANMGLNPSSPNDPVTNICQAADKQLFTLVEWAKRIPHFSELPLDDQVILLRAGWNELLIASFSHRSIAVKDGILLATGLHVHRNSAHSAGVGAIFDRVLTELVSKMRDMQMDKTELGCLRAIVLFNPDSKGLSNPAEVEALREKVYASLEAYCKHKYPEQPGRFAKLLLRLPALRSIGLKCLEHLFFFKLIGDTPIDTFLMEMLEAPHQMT
The nature of assay [4]: qHTS assay for small molecule antagonists of retinoid X receptor alpha signaling (AID 588546; active = well fitted inhibition curve with a large enough effect in the signal ratio, with a control signal flat, not every such curve was filed as active; the % refers to the signal ratio;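 also: cells stimulated with 9-cis-retinoic acid as agonist; % is scaled to controls: 0 for no effect and ±100 for the full control effect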). To be noted: HEK293T RXRa-UAS-bla, beta-lactamase ratio, antagonist mode; measured here: W530 green channel, cytotoxicity proxy. Summed up: (§1)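 Beta-lactamase reporter inhibition, read as CCF4 fluorescence ratio (ex 405, em 460/530 nm) after 2 h at RT. HEK293T UAS-bla cells, 2500/well, were stimulated with 9-cis-RA at 500 or 100 nM final alongside test compound for 18 h at 37 C.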

The target of assay [5] is Retinoic acid receptor RXR-alpha (Homo sapiens) (UniProt P19793). Described as above. To be noted: HEK293T RXRa-UAS-bla, beta-lactamase ratio, antagonist mode. The method in brief: as §1
Assay [6] has as its target Thyroid hormone receptor beta (Homo sapiens) (UniProt P10828). Put plainly: qHTS assay for small molecule antagonists of thyroid hormone receptor beta signaling (AID 588547; active = well fitted inhibition curve with a large enough effect in the signal ratio, with a control signal flat, not every such curve was filed as active; the % refers to the signal ratio;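 also: cells stimulated with 0.4 nM T3 agonist during compound exposure; series mostly up to about 77 µM; % is scaled to controls: 0 for no effect and ±100 for the full control effect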). The note with it: TR-UAS-bla HEK293, beta-lactamase ratio, antagonist mode, 18 h. Summed up: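 TR-UAS-bla GripTite HEK293 cells in 2% charcoal/dextran FBS medium; compounds 0.59 nM to 92 uM with T3 at 0.4nM final, 18 h at 37 C. Beta-lactamase read by CCF4 fluorescence (460/530 nm); Hill fits gave IC50 and efficacy.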

Assay [7] has as its target Voltage-gated inwardly rectifying potassium channel KCNH2 (Homo sapiens) (UniProt Q12809). The experiment in a line: qHTS Assay for Small Molecule Inhibitors of the Human hERG Channel Activity (AID 588834).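 Also: lower thallium flux fluorescence means stronger hERG block; nearly all actives have a fitted effect of over 50% in size.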 Also: potency is read from the fitted curve at half-maximal effect. The method in brief: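 Step 1: BacMam hERG transduction of U2OS, 4 hrs RT. Step 2: overnight 37 °C, plate 2000 cells/well, 4 hr. Step 3: FluxOR load, compound 10 min, stimulate, read fluorescence.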

Assay [8] deals with Thyroid hormone receptor beta (Homo sapiens) (UniProt P10828). The experiment in a line: qHTS assay for small molecule agonists of thyroid hormone receptor beta signaling (AID 588545; calls by dose curve;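 also: 0% = DMSO only and 100% = 10 nM T3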). Summed up: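 TR-UAS-bla-GripTite HEK 293 cells in medium with 2% charcoal/dextran FBS, 0.1 mM NEAA and 1 mM sodium pyruvate were treated with titrated compounds for 18 hrs at 37 C. Beta-lactamase reporter was read with CCF4 dye (ex 405, em 460/530 nm); EC50 from Hill fits.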
Thyroid hormone receptor beta (Homo sapiens), sequence (P10828 whole entry, looked up): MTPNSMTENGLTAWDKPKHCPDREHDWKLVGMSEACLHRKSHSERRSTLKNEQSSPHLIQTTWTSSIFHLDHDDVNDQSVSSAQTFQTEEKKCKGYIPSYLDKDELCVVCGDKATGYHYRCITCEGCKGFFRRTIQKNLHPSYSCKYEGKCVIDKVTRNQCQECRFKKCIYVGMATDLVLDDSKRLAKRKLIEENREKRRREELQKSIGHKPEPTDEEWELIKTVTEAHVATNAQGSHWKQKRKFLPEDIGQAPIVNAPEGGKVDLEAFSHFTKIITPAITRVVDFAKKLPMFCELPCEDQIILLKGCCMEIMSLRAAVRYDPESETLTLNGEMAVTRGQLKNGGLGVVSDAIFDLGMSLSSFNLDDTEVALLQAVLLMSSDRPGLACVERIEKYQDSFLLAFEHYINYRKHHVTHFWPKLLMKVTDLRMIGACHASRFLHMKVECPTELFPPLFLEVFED

Assay [9] addresses Peroxisome proliferator-activated receptor gamma (Homo sapiens) (UniProt P37231). The experiment in a line: qHTS assay for small molecule antagonists of peroxisome proliferator-activated receptor gamma signaling (AID 588537; active = well fitted inhibition curve with a large enough effect in the signal ratio, with a control signal flat, not every such curve was filed as active; the % refers to the signal ratio;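 also: reporter cells co-stimulated with 50 nM rosiglitazone agonist during compound treatment; % of control where 0% means no effect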). The method in brief: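 Fluorescence at 460 and 530 nm (405 nm excitation) reported beta-lactamase cleavage of CCF4 after 2 h room-temperature loading. HEK293 reporter cells in 1% charcoal/dextran-treated FBS had received compound and rosiglitazone for 16 h.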

Vitamin D3 receptor (Homo sapiens), sequence (P11473 whole entry, looked up): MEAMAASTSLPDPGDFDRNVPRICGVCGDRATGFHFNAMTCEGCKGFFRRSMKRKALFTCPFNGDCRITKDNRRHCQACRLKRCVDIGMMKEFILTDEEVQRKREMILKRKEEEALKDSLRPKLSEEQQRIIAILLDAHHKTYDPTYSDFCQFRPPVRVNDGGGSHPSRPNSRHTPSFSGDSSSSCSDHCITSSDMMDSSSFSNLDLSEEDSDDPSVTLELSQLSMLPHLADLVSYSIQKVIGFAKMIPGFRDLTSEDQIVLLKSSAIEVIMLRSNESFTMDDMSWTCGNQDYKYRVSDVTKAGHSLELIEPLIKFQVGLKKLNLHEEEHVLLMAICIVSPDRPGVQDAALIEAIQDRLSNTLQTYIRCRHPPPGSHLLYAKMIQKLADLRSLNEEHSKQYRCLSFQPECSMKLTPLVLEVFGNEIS
Voltage-gated inwardly rectifying potassium channel KCNH2 (Homo sapiens), sequence (Q12809 whole entry, looked up): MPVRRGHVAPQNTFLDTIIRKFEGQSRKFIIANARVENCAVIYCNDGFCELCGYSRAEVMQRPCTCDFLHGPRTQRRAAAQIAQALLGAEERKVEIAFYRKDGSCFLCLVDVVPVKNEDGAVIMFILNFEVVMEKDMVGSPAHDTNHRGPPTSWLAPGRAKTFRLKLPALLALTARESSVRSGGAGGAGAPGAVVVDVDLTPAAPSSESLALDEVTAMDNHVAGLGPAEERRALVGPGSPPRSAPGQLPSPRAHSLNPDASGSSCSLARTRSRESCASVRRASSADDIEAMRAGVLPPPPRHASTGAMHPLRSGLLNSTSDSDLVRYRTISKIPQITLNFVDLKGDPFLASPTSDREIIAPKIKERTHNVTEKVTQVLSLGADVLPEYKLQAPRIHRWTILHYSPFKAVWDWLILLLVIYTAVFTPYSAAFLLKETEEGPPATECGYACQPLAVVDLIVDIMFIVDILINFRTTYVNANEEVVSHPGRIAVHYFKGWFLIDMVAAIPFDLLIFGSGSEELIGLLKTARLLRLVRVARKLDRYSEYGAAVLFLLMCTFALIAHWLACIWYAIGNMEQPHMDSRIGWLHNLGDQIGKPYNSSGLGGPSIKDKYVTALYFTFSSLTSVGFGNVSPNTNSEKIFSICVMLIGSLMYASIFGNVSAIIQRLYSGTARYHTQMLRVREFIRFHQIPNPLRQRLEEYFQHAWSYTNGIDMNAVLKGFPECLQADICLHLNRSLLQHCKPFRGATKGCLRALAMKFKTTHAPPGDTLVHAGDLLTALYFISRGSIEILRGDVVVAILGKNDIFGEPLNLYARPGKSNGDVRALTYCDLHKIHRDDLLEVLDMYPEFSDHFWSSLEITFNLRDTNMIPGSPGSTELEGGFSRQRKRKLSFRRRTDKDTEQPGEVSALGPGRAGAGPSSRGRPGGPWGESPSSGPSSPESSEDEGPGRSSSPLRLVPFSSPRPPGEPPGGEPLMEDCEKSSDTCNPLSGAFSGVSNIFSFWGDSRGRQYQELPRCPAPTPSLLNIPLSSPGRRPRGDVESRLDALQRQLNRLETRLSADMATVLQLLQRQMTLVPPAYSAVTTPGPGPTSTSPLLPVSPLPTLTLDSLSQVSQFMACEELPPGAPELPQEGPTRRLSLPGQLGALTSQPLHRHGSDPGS
Peroxisome proliferator-activated receptor gamma (Homo sapiens), sequence (P37231 whole entry, looked up): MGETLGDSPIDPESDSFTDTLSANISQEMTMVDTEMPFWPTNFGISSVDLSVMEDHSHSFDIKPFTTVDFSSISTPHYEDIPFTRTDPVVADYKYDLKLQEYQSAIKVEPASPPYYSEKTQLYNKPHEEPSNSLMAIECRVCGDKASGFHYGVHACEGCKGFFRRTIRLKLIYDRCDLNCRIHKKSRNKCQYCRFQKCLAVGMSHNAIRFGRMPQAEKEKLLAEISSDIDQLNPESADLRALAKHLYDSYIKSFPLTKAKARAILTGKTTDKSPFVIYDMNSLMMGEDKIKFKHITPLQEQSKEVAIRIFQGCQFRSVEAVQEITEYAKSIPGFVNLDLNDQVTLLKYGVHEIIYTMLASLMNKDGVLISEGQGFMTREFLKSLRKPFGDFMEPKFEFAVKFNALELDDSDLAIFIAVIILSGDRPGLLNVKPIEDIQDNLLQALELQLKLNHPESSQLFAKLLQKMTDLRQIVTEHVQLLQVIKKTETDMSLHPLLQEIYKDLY

For the compound `CCCN(CCC)c1c([N+](=O)[O-])cc(S(N)(=O)=O)cc1[N+](=O)[O-]`, in assay [1], the compound was called inactive. Further, the max response in assay [2] was -0.936%; in [4], -18.5%; in [5], 2.44% (inactive). Besides, the Potency result in assay [3] is “inactive”. In addition, in assay [6], the activity change % (negative = inhibition) was 0.13% (inactive).
Regarding `Brc1ccccc1-c1ccccc1`, the Potency in assay [7] was 28.2 µM (active).
Turning to `CCCN(CCC)[C@@H]1CCc2ccc(O)cc2C1`, the Potency in [7] was 2.51 µM (active).
On the same count and under the same terms, the result for `Cc1c(C(=O)c2cccc3ccccc23)c2cccc3c2n1[C@H](CN1CCOCC1)CO3` reads 6.31 µM (active).
Take `COc1nn(CSP(=S)(OC)OC)c(=O)s1`: the compound was classed as inactive in [1] and in assay [8].
`NC1CCc2cc(O)c(O)cc2C1` (configuration not stated): in [7], the Potency entry was “inactive”.
Take `CC(C)(O)C(=O)Nc1ccc([N+](=O)[O-])c(C(F)(F)F)c1`: the call in assay [1] and in assay [8] was inactive. The figures for the max response in assay [2], in assay [4] and in assay [5] were 11.6%, 15.1% and -2.4% (inactive), respectively. Also, the Potency result in assay [3] and in assay [7] was “inactive” throughout. Besides, the activity change % (negative = inhibition) in [6] was 23.5% (inactive).
For `O=C(O)COc1nc(Cl)c(Cl)cc1Cl`, the compound was classed as inactive in assay [8]. Further, the max response in assay [4] was 0.628%; in assay [5] it was 6.2% (inactive). In assay [6], the activity change % (negative = inhibition) is 3.94% (inactive).
In the case of `CC(C)Oc1cccc(NC(=O)c2ccccc2C(F)(F)F)c1`, the compound was classed as inactive in assay [1] and in assay [8]. For the same compound, the results for the max response in [4] and in assay [5] were 0.398% and -12.2% (inactive), respectively. In [6], the activity change % (negative = inhibition) is -3.3% (inactive).
For `CCCCCCCCCCCCCCCC[N+](C)(C)C`, the Potency entry in assay [9] and in assay [7] was “inactive” each time. Also, the compound was called inactive in assay [1]. The results for the max response in assay [4] and in assay [5] were -7.98% and -2.56% (inactive), respectively.
For the compound `Cn1cnc(CCN)c1`, the Potency result in assay [7] was “inactive”.
The same measure, in the same setting: the result for `NCc1cc(=O)[nH]o1` reads “inactive”; that for `C[C@]12CCC(=O)C(O)=C1CC[C@@H]1[C@H]3CCC(=O)[C@@]3(C)CC[C@@H]12`, “inactive”.
As for `CC(C)(c1ccc(O)cc1)c1ccc(O)cc1`, the Potency entry in [9], in assay [3] and in [7] was “inactive” throughout. Also, in assay [2], the max response was 0.616% and 8.18%. For the same compound, the activity change % (negative = inhibition) in assay [6] is -3.91% (inactive).
Turning to `c1ccc2occc2c1`, the Potency result in assay [9] is “inactive”. In addition, the activity change % (negative = inhibition) in [6] was -0.0158% (inactive) and 0.269% (inactive).
Turning to `CNCCc1ccc(O)c(O)c1`, the Potency result in assay [7] was “inactive”.
As for `Nc1ccc(Cl)cc1`, the call in assay [8] was inactive. Moreover, the figures for the max response in assay [4] and in assay [5] were -14.8% and -9.24% (inactive), respectively. Besides, in assay [6], the activity change % (negative = inhibition) is 5.44% (inactive). Further, the Potency result in assay [7] was “inactive”.
Regarding `Oc1ccc2c3c1O[C@H]1c4[nH]c5c(c4C[C@@]4(O)[C@@H](C2)N(CC2CC2)CC[C@]314)C[C@@]1(O)[C@H]2Cc3ccc(O)c4c3[C@@]1(CCN2CC1CC1)[C@H]5O4`, in assay [7], the Potency result was “inactive”.
The same measure, in the same setting: the value for `CC(=O)[O][Hg][c]1ccccc1` was 14.1 µM (active) and 25.1 µM (active).
Regarding `O=C(O)CC[N+](=O)[O-]`, the Potency entry in assay [7] was “inactive”.
Still for that read-out and setting: the value for `O=C(O)[C@@H]1CCN1` was “inactive”.
For `CCO/N=C(\CC)C1=C(O)CC(c2c(C)cc(C)cc2C)CC1=O` (configuration not stated), the Potency result in [9] is “inactive”. Also, the result in [1] and in assay [8] was inactive. Also, the max response in [4] was -8.17%; in assay [5], -5.84% (inactive). For the same compound, the activity change % (negative = inhibition) in assay [6] is 5.1% (inactive).
Regarding `O=C(O)CCCOc1ccc(Cl)cc1Cl`, the Potency result in [9] was “inactive”. For the same compound, the compound was called inactive in [1] and in [8]. Moreover, the max response in assay [4] is 17.8%; in assay [5], -3.54% (inactive). In addition, the activity change % (negative = inhibition) in [6] is 12.5% (inactive).
As for `CO/C=C(/C(=O)OC)c1ccccc1Oc1cc(Oc2ccccc2C#N)ncn1`, the compound was called inactive in [1] and in assay [8].
Turning to `Clc1cnc(Oc2ccc(Oc3ncc(Cl)cc3Cl)cc2)c(Cl)c1`, the Potency entry in assay [9] and in assay [7] was “inactive” in each case. The compound was classed as inactive in [1]. For the same compound, the max response in assay [4] was -4.82%; in assay [5], -16.8% (inactive).
Consider `NC(CP(=O)(O)O)C(=O)O` (configuration not stated), for which, in assay [7], the Potency entry is “inactive”.
In the case of `CNCCc1c[nH]c2ccc(O)cc12`, the Potency entry in [7] was “inactive”.
Turning to `O=C1C(I)=CC(=C(c2cc(I)c(O)c(I)c2)c2ccccc2C(=O)O)C=C1I`, the Potency result in assay [7] was “inactive”.
Take `Cc1nccc2c1[nH]c1ccccc12`: the Potency entry in [7] was “inactive”.
On to `ClC1=C(Cl)[C@]2(Cl)[C@@H]3[C@@H]4C[C@@H]([C@H]5O[C@@H]45)[C@@H]3[C@@]1(Cl)C2(Cl)Cl`, for which the compound was classed as inactive in assay [1] and in assay [8]. Besides, the max response in assay [4] was 5.74%; in [5], -14.7% (inactive). In assay [6], the activity change % (negative = inhibition) was -14.5% (inactive).
Regarding `CC[C@@]1(O)C(=O)OCc2c1cc1n(c2=O)Cc2cc3ccccc3nc2-1`, the Potency result in [7] was “inactive”.
Same read-out and setting: the result for `S=C(NC1CCCCC1)N1CCC(c2cnc[nH]2)CC1` reads “inactive”.
As to `CN[C@@H]1C[C@@H](c2ccc(Cl)c(Cl)c2)c2ccccc21`, the Potency in assay [7] was 12.6 µM (active).
On to `CS(=N)(=O)CC[C@H](N)C(=O)O` (some centres not stated), for which, in assay [7], the Potency result is “inactive”.
On the same count and under the same terms, the value for `COc1ccc2c(c[n+](C)c3c4cc5c(cc4ccc23)OCO5)c1OC` was “inactive”.
